# Out of some 390,000 compounds screened, about 17,000 (4.4%) were called active. About 8% were inconclusive and are not listed. The full list was thinned out, with actives kept by preference. Unmarked numbers belong to inactive results. The call rests on the fitted dose curve; in most records, active means well fitted inhibition curve with a large enough effect; inconclusive means small, poorly fitted or top-dose-only effect; inactive means no such curve, though single readings can be large or run the other way.
# Biological target: Lysine-specific demethylase 4A (Homo sapiens) (UniProt O75164)
# Assay: qHTS Assay for Inhibitors of JMJD2A-Tudor Domain; further: nearly all actives have a fitted effect of over 50% in size
# Conditions: AlphaScreen JMJD2A-Tudor / H3K4me3 peptide binding; series mostly up to 114 µM; activity change, negative = inhibition: at the top concentration
# On the % scale 0 is the no-effect control and ±100 the full control effect; potency means the concentration at half of the fitted maximal effect.
# Chain of Lysine-specific demethylase 4A (Homo sapiens) (O75164 whole entry, looked up, the tested form may be a part): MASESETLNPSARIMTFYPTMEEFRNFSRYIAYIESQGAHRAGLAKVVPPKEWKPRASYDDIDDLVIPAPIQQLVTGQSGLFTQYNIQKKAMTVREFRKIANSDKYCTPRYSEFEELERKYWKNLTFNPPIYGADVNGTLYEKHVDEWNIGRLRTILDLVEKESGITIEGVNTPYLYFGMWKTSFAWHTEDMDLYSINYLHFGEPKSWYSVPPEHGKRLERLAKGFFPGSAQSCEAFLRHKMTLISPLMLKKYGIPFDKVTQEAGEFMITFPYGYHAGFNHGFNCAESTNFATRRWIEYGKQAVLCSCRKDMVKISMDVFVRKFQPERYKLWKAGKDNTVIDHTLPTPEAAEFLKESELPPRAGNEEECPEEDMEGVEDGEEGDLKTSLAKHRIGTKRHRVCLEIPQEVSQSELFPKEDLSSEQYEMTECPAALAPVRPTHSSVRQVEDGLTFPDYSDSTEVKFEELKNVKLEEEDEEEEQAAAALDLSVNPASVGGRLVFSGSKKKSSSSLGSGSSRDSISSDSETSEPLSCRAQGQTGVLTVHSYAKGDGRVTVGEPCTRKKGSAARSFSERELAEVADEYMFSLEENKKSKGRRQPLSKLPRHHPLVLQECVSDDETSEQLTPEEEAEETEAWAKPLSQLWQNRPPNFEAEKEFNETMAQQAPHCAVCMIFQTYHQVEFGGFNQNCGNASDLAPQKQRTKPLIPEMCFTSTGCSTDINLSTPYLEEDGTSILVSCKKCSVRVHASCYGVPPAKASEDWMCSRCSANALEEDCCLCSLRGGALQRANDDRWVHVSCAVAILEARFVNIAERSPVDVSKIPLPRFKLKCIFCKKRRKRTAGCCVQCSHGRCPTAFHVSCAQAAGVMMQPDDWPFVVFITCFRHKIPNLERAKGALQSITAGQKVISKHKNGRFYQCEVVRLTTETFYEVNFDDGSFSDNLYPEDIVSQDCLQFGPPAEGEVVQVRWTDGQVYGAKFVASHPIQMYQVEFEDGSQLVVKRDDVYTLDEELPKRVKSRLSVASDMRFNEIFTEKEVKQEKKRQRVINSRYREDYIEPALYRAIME
Structure (SMILES),"activity change, negative = inhibition [%]",Potency
O=S(=O)(Nc1ccc(O)c2ccccc12)c1ccc(OC(F)(F)F)cc1,,50.1 µM (active)
O=C(Nc1ccc(S(=O)(=O)Nc2ccccn2)cc1)c1ccccc1,4.86,
CCOc1cccc2cc(-c3cn4c(n3)sc3cc(C)ccc34)c(=O)oc12,-17.3,
Cc1ccccc1CSc1nc(-c2ccccc2)nc2c1Cc1c(CO)cnc(C)c1O2,4.4,
C(=N/N1CCN(c2ccccc2)CC1)/c1cccs1,-28.8,
C/C(CC(=O)NC(C)c1ccccc1)=N\NC(N)=S (stereo not drawn),,31.6 µM (active)
Cc1ccccc1CNC(=O)C1CCCN(S(=O)(=O)N(C)c2ccc(F)cc2)C1 (stereo not drawn),3.66,
O=C(CC1SC(N2CCOCC2)=NC1=O)Nc1ccccc1F (stereo not drawn),-19,
CCc1ccc(NC(=O)c2cc3c(=O)n(Cc4cccnc4)ccc3nc2C)cc1,-14.7,
Cc1cc(C)cc(C(=O)N2CCN=C2SCc2ccc([N+](=O)[O-])cc2)c1,-25.3,
COc1cc(COCC(O)CN2CCN(Cc3ccc4c(c3)OCO4)CC2)cc(OC)c1OC (stereo not drawn),-14.8,
COc1ccc(CNC(=O)COCc2cc(-c3cccs3)on2)cc1OC,-9.9,
COc1cc(/C=C2\Oc3ccc(C#Cc4ccc(O)cc4)cc3C2=O)cc(OC)c1,,89.1 µM (active)
O=C(CN1CCC(O)(c2ccccc2)CC1)Nc1ccc2c(c1)OCCO2,-14.5,
COc1ccc(Cn2c(C(=O)O)c(CNCCc3cccs3)c3ccc(OC)cc32)cc1,-11,
CSCCC(NC(=O)c1ccc(=O)n(C)n1)c1nc2ccccc2[nH]1 (stereo not drawn),,89.1 µM (active)
COc1ccc(N2CCN(C(=O)C3CCN(S(=O)(=O)c4ccc(C)cc4)CC3)CC2)cc1,,39.8 µM (active)
COc1ccc(C2=NC(c3ccncc3)=Nc3ccc(Br)cc3N2)cc1,,44.7 µM (active)
O=C(NCCc1ccccc1)C(=O)NCC(c1ccco1)S(=O)(=O)c1ccccc1 (stereo not drawn),-9.42,
Nc1ccc(S(=O)(=O)NC(=O)c2ccccc2)cc1,-2.76,
O=C(NCc1ccccc1)c1cc(-c2cccc(Cl)c2)on1,-1.71,
Cc1cc(C(=O)Nc2cccc(C(F)(F)F)c2)c2c(C)nn(-c3cccc(F)c3)c2n1,20.1,
CCOc1ccccc1/C=N/NC(=O)CNC(=O)COc1ccccc1,-34.1,
CNC(=O)CN1C(=O)c2cccnc2Sc2ccccc21,-12.7,
COc1ccc(Cl)cc1NC(=O)CSc1nc2ccccc2c2nc(-c3ccccc3)nn12,-16.3,
CCOc1ccc(Nc2nc3c(S(=O)(=O)c4cccc(Cl)c4)nnn3c3ccsc23)cc1,-8.06,
O=C1OC(C(=O)Nc2cccc(Br)c2)Cc2ccccc21 (stereo not drawn),-5.15,
COc1ccc(-c2noc(CSc3nc(C)cc(=O)[nH]3)n2)cc1OC,-10.4,

# From PubChem BioAssay AID504339 (National Center for Advancing Translational Sciences (NCATS), 2011)
